Measurements from PubChem BioAssay (NCI).
Several values for one entry are separate records, joined by “and”; a condition that tells them apart may be missing. Equal values may be shown once. The panel holds about 79,000 compounds, 15% with a hit somewhere; the sample as a whole holds those more often. Rule as the data show it: active = growth inhibition above about 70%; inactive = the rest.

Columns and labels:
[1] = NCI Yeast Anticancer Drug Screen. Data for the rad50 strain (AID 155);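 also: 0% = growth of vehicle-only cultures of the same strain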; settings: S. cerevisiae rad50 strain growth inhibition; at 50.0 µM; hits give high values
Summary of the method: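 Vehicle-treated cultures provide the reference for the growth inhibition reported for compound-exposed, repair-deficient yeast.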

[2] = NCI Yeast Anticancer Drug Screen. Data for the mec2-1 strain (AID 157); settings: S. cerevisiae mec2-1 strain, at 50.0 µM, hits give high values
Summary of the method: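 Strain: mec2-1 (DNA repair/cell cycle alteration). Compound exposure, then growth measured; inhibition expressed relative to vehicle.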

[3] = NCI Yeast Anticancer Drug Screen. Data for the sgs1 mgt1 strain (AID 161);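 also: 0% = growth of cultures given vehicle only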; settings: S. cerevisiae sgs1 mgt1 strain, at 50.0 µM, hits give high values
Summary of the method: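 Mutant yeast exposed to compound; growth scored against vehicle-only wells.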

[4] = NCI Yeast Anticancer Drug Screen. Data for the cln2 rad14 strain (AID 165);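 also: 0% = growth equal to vehicle treated cultures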; settings: S. cerevisiae cln2 rad14 strain, at 50.0 µM, hits give high values
Summary of the method: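 Compounds are applied to the cln2 rad14 yeast strain, and growth is then compared with that of vehicle-treated cultures to give inhibition.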

[5] = NCI Yeast Anticancer Drug Screen. Data for the bub3 strain (AID 167); settings: S. cerevisiae bub3 mutant strain, at 50.0 µM, hits give high values
Summary of the method: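 Mutant yeast screening strain plus compound; vehicle-treated cultures serve as the 0% inhibition reference.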

[6] = NCI Yeast Anticancer Drug Screen. Data for the mlh1 rad18 strain (AID 175); settings: S. cerevisiae mlh1 rad18 strain growth inhibition; at 50.0 µM; hits give high values
Summary of the method: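 Read-out is yeast growth inhibition, calculated against vehicle-only controls. The compound was applied to a strain engineered with DNA damage repair alterations.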

Measured: growth inhibition

C=CC/C(=N\OS(=O)(=O)O)SC1OC(CO)C(O)C(O)C1O (stereo not given)
inactive: [1] 2.2% and 4.75% | [2] -30.6% and -21.5% | [3] -0.75% and -20.6% | [4] 13.4% and 7.4% | [5] -14% and -30.2% | [6] -14.9% and -10.7%

COC(=O)C1=COC(C)C2CN3CCc4c([nH]c5cc(OC)c(OC)cc45)C3CC12 (stereo not given)
inactive: [1] 14.2% and 5.35% and -4.65% | [2] -5.4% and -5.6% and -9.7% | [3] 5.6% and 12.8% and -5.45% | [4] 6.1% and 14.9% and 10.6% | [5] 26.4% and 18.1% and -20.4% | [6] 25.6% and -54.1% and -63.4%

O=C(Nc1ccccc1)C1CCCCC1CO (stereo not given)
inactive: [1] 18.9% and 7.15% | [2] 5.95% and 17.4% | [3] 9.95% and 22.1% | [4] 7% and 7.1% | [5] 2.65% and -6.15% | [6] 5.95% and 31.8%

C[N+](C)(C)CCO
inactive: [1] -16.1% and 2.25% | [2] -22.9% and -8.65% | [3] -5.85% and -6.65% | [4] 21.1% and 13.4% | [5] 16.5% and 16.8% | [6] 0.85% and -2.2%

O=C(O)CCCCC(=O)O
inactive: [1] 2.1% and -5.2% | [2] -6.65% and -1.2% | [3] -3.8% and -32.5% | [4] -30.3% and 8% | [5] -18.1% and -22.1% | [6] -5.6% and 6.85%

COC(=O)C1OC(O[C@H]2CC[C@]3(C)[C@H]4CC=C5[C@@H]6CC(C)(C)CC[C@]6(C(=O)OC6OCC(O)C(O)C6OC6OC(C)C(OC7OCC(O)C(OC8OCC(O)C(O)C8O)C7O)C(OC7OCC(O)C(O)C7O)C6O)CC[C@@]5(C)[C@]4(C)CC[C@H]3C2(C)C)C(O)C(OC2OCC(O)C(O)C2O)C1O (stereo not given in full)
inactive: [1] 18.1% and 22.6% | [2] 7.8% and 16.5% | [3] 18.6% and 23.1% | [4] 18.1% and 18.7% | [5] 30.2% and 22.7% | [6] 26.2% and 38%

CC(=O)N(O)CCCCCNC(=O)CCC(=O)N(O)CCCCCNC(=O)CCC(=O)N(O)CCCCCN
inactive: [1] 12.6% and 8% | [2] -9.65% and -0.45% | [3] 2.1% and -5.3% | [4] 6.9% and 5.75% | [5] 9.55% and 0.5% | [6] 11.4% and 4.05%

OC1CCCC(O)C1O (stereo not given)
inactive: [1] 1.25% and 6.1% | [2] -2.7% and -12.9% | [3] 14.1% and 9.8% | [4] -7.2% and -2% | [5] 3.9% and 20.6% | [6] -2.65% and -4.4%

Cc1cn(C2CC(CCCO)C(CO)O2)c(=O)[nH]c1=O (stereo not given)
inactive: [1] -6.5% and -9.9% | [2] -7% and -5.25% | [3] 6.7% and 2.7% | [4] -2.8% and 16.1% | [5] 2.3% and 0.3% | [6] 5.35% and 0.6%

O=C(O)C(Cc1ccc(O)cc1)NS(=O)(=O)Cc1ccccc1 (stereo not given)
inactive: [1] -12.8% and 7.15% | [2] -5.85% and 17.5% | [3] -3.1% and 14.7% | [4] 0.4% and -22.2% | [5] -55.3% and 19.9% | [6] -19.1% and 3.8%

c1ccc(Cc2nc3ccccc3[nH]2)cc1
inactive: [1] -13.5% and -2.5% | [2] -33.8% and -4.1% | [3] -10.4% and -18.9% | [4] -4.9% and 2.65% | [5] -28.8% and -13.8% | [6] 0.7% and -16.4%

C/C=C(\C)C(=O)O
inactive: [1] 17.6% and -9.95% | [2] 9.3% and -5.05% | [3] -4.9% and -41.8% | [4] 13.2% and 2.25% | [5] 11.4% and -42.2% | [6] 25% and 9.75%

C=CCOC(=O)C(C)OC(=O)C(C)O (stereo not given)
inactive: [1] 35.3% and 15.3% | [2] 11.8% and 10.6% | [3] 13.6% and -3.75% | [4] 11.6% and -4% | [5] 6.85% and -0.4% | [6] 9.85% and 1.9%

O=C(CCCCCCCCC(=O)NCC1(c2ccccc2)CCN(Cc2ccccc2)CC1)NCC1(c2ccccc2)CCN(Cc2ccccc2)CC1
inactive: [1] -7.45% and 8.25% | [2] -17.1% and 6.25% | [3] -13.8% and -19.2% | [4] -11.4% and 2.2% | [5] 10.4% and 3.6% | [6] -0.55% and 26.4%

COc1ccc(COC(=O)NCC(=O)NC(C)C(=O)NC(Cc2ccccc2)C(=O)OCc2ccccc2)cc1 (stereo not given)
inactive: [1] -6.5% and 3.15% | [2] -10.4% and -13.6% | [3] -14.9% and -1.9% | [4] -21.1% and -17.6% | [5] -0.7% and 1.65% | [6] 4.25% and 6.25%
